HCMV antiviral: human cytomegalovirus inhibition; activity change, negative = inhibition, % at 57.5 µM; AID 1259415; hit rate 4.5% among 410,000; HFF cells, HCMV-luciferase reporter, 72 h; stronger effect = lower value; in the data active = activity change below about -60%; inconclusive = no clear call, values can overlap the other calls; inactive = above about -39%
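Luciferase read-out from HCMV-luciferase-infected HFFs (MOI 1 PFU/cell) 72 h post infection at 37C; compounds added after 16 h cell attachment; activity normalized between buffer-only basal and Salinomycin (10uM) inhibitor controls.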
HCV inhibitor: inhibitors of hepatitis C virus infection; AID 651820; Huh7.5.1 HCVcc-Cre infection, luciferase reporter, 44 h; Potency, µM (highest dose often 41.8 µM), for inactives: at the top dose activity change, negative = inhibition, actives largely listed as inhibitors; hit rate 3.4% among 340,000; also: potency is read from the fitted curve at half-maximal effect
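A cell-based infection assay in which seeded cells (1,000 per well) receive test compound after 4 h, are inoculated with HCVcc-Cre at approximately 0.5 moi, and are incubated 44 h before luminescence detection.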
FMDV antiviral: blocks foot and mouth disease virus | FMDV antiviral cell-based qHTS | AID 1159524 | Potency, µM (top dose mostly 57.9 µM), inactives show top-dose activity change, negative = inhibition, most hits filed as inhibitors | hit rate 1.2% among 410,000; calls by dose curve; tested in HEK293T cells; also: read-out not given here; potency is read from the fitted curve at half-maximal effect; nearly all actives have a fitted effect of over 45% in size
AmpC inh no detg: blocks E. coli AmpC beta-lactamase in detergent-free assay; Potency, µM (highest dose often 57.1 µM), inactives show at the highest dose activity change, negative = inhibition, actives largely listed as inhibitors; P00811; hit rate 0.52% among 330,000; AmpC nitrocefin hydrolysis, absorbance 480 nm, 0.0001% Triton; AID 485341;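 also: potency is read from the fitted curve at half-maximal effect; plate controls were no compound for no effect and no enzyme for full effect; nearly all actives have a fitted effect of over 20% in size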
Target sequence (P00811 whole entry, looked up): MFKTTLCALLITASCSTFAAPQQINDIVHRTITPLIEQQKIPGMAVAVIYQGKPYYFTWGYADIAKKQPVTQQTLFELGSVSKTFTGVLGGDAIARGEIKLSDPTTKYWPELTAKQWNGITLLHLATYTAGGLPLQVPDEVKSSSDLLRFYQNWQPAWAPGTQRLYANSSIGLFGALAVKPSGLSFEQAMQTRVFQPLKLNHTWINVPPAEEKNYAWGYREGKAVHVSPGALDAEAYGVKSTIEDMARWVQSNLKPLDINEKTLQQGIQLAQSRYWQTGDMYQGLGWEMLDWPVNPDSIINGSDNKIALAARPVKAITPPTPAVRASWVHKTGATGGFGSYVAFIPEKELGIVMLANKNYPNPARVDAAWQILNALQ
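AmpC (5.3 nM in the dispensed reagent) in 20 mM phosphate pH 7.0 with 0.01% (detergent screen) or 0.0001% Triton X-100 was preincubated with compounds for 15 min at room temperature. Nitrocefin was then added from an 800 uM solution, and hydrolysis was followed at 480 nm.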
AmpC inh detg: blocks E. coli AmpC beta-lactamase in detergent assay; P00811; AmpC hydrolysis of nitrocefin, absorbance 480 nm, 0.01% Triton; Potency, µM (top dose mostly 114 µM), for inactives: at the highest dose activity change, negative = inhibition, most hits filed as inhibitors; hit rate 0.041% among 370,000;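 also: potency is read from the fitted curve at half-maximal effect; 0% = no-compound wells and -100% = no-enzyme wells; nearly all actives have a fitted effect of over 25% in size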
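20 mM phosphate pH 7.0 + 0.01% (detergent screen) or 0.0001% Triton X-100; 5.3 nM AmpC reagent; cpd preinc 15 min RT; nitrocefin (800 uM stock) to start; A480 q20 s × 4 min; Activity was normalised to no-enzyme and no-compound control wells.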
* marks the source's active call; other numbers are inactive results; ? = inconclusive; . = no result given. Sampled rows, rich in hits. Any-hit rate of the full collection: about 7.3%. Unless noted, calls follow the shape of the dose curve; as a rule, active = well fitted curve in the direction sought with a large enough effect; inconclusive = small, poorly fitted or top-dose-only effect, or another doubt; inactive = no such curve, though single readings can be large; an effect the other way counts as inactive or inconclusive. Unless noted, % is scaled to controls: 0 for no effect and ±100 for the full control effect.

SMILES	HCMV antiviral	HCV inhibitor	FMDV antiviral	AmpC inh no detg	AmpC inh detg
CCOC(=O)c1ccc(NC(=O)CC2Sc3ccc(C(F)(F)F)cc3NC2=O)cc1 (stereo unspecified)	-65*	.	-24%	.	10%
C[C@H](NC(=O)c1[nH]cnc1C(=O)Nc1ccc(CNC(=O)OC(C)(C)C)cc1)C(=O)OCc1ccccc1	20	?	18µM*	-27%	2%
COc1cccc(CNC2CCCCCCC2)c1OC	30	2%	-6%	-22%	-16%
CC(C)c1cc(C(=O)N2CCCC(N3CCN(c4ccc(F)cc4)CC3)C2)n(C)n1 (stereo unspecified)	-64*	?	?	221%	-5%
CC(CN1CCN(C)CC1)OC(=O)c1ccc(F)cc1 (stereo unspecified)	-71*	3%	7%	-4%	1%
COc1ccc(Nc2nc(N)c([N+](=O)[O-])c(NC3CCCCC3)n2)cc1	?	11µM*	?	-29%	1%
O=C(NCCc1nnc2n1CCN(Cc1ccc(F)cc1)CC2)c1ccc(F)cc1	.	.	-10%	.	.
CCOC(=O)c1c(NC(C)=O)sc2c1CCC(C=NCCCN(CC)CC)=C2Sc1ccccc1	.	7.9µM*	?	.	.
O=C(CNC(=O)C(c1ccccc1)c1ccccc1)OCc1ccccc1	1	0%	-10%	-7%	-3%
CCCNC(=O)c1nnc2n1CCN(C(=O)c1ccc(F)c(F)c1)C2	-4	.	.	.	.
COCCN=C1N[C@@H](c2ccc(Br)cc2)C(C(=O)OC)=C(C)N1Cc1ccccc1	-25	3.5µM*	-26%	-13%	?
COc1ccc(OC)c(CCNC(=O)c2cnn(-c3ccccc3)c2-n2cccc2)c1	-90*	.	0%	.	6%
COc1ccc(N2CCN(C(=O)CSc3ncnc4c3cnn4-c3ccccc3C)CC2)cc1	-15	2%	?	-6%	-4%
Cc1ccc(C(=O)N/C(=C\c2ccc(-c3cc(Cl)ccc3Cl)o2)C(=O)NCc2cccnc2)cc1	-4	10µM*	-5%	-30%	-7%
CCn1ccnc1CNC(=O)CC1C(=O)NCCN1Cc1ccc(OC)cc1OC (stereo unspecified)	-28	8%	3%	5%	11%
O=[N+]([O-])c1ccc(C(O)CN2CCN(C/C=C/c3ccccc3)CC2)cc1 (stereo unspecified)	7	13µM*	0%	15%	-3%
COc1ccc(NC(=O)CCCN2C(=O)CCn3nc(-c4cn(C)c5ccccc45)cc32)cc1	6	.	-25%	.	20%
COc1ccc(CC(=O)NCc2nn(-c3ccccc3)nc2C)cc1OC	12	7%	-18%	-3%	-1%
CC(C)c1ccc(OCc2nc(-c3ccccn3)no2)c(Br)c1	118	13µM*	-13%	63%	?
c1ccc(Nc2ncnc3sccc23)cc1	-61*	-16%	-9%	-49%	-3%
CCOC(=O)N1CCN(C(=O)C[C@@H]2C[C@@]3(C(=O)OC)CCCCC=C3N(Cc3ccc(Cl)cc3Cl)C2=O)CC1	2	.	?	.	.
C[n+]1ccn(CC(=O)c2ccc(Br)cc2)c1	?	0%	-12%	-22%	2%
COCCn1c(C)cc(O)c(C(c2ccc(C)cc2)N2CCCCC2)c1=O (stereo unspecified)	10	.	-30%	.	15%
CCOc1ccc(-c2[nH]ncc2-c2ccc(OC)c(OC)c2)c(O)c1	?	?	0%	-16%	4%
CCc1ccccc1NC(=O)c1cc(S(=O)(=O)N2CCCc3ccccc32)ccc1F	-32	.	?	.	8%
SMILES	HCMV antiviral	HCV inhibitor	FMDV antiviral	AmpC inh no detg	AmpC inh detg
O=C(Nc1ccc(CN2CCOCC2)cc1)c1cc(Br)ccc1Cl	-11	-12%	-9%	-4%	-11%
N/C(=N/OCc1cccc([N+](=O)[O-])c1)c1nonc1N	-60*	-17%	-19%	-15%	?
COc1ccc(C(=O)Cc2cc(OC)c(OC)cc2C(=O)c2ccccc2F)cc1OC	-5	10µM*	-12%	151%	6%
Cc1cc(C)c(S(=O)(=O)N2CCN(C(=O)c3c(C)nn(-c4ccccc4)c3Cl)CC2)c(C)c1	-72*	?	25µM*	.	.
Cc1csc(NC(=O)C(C)Oc2ccc(Cl)cc2C)n1 (stereo unspecified)	0	?	1%	-14%	3%
Cc1cc(NC(=O)CSc2ncc(C(=O)Nc3ccc(F)cc3)c(=O)n2C)no1	41	.	-6%	.	2%
CC(NC(=O)CN1C(=O)NC2(CCCCC2C)C1=O)c1ccccc1 (stereo unspecified)	17	8%	-15%	-2%	3%
O=C(c1ccc(S(=O)(=O)c2ccccc2Cl)c([N+](=O)[O-])c1)N1CCCCCC1	-65*	?	?	-3%	?
COc1cc2c(cc1OC)C(C)N(C(=O)c1ccc(Cl)c(S(=O)(=O)N3CCCCC3)c1)CC2 (stereo unspecified)	-64*	8.9µM*	-28%	259%	?
CC(=O)c1cn(Cc2ccccc2C#N)c2ccccc12	-65*	2.5µM*	?	-9%	6%
CCC(=O)Nc1ccc(NC(=S)NC(=O)c2cc3ccccc3o2)cc1	-26	8%	7%	-16%	2%
Cc1ccc(NC(=O)/C(C#N)=C/c2cn(CC(=O)NCc3ccco3)c3ccccc23)cc1C	?	2%	11%	-6%	0%
CNC(=O)c1csc(-c2cccs2)n1	-25	12%	48%	-1%	?
COc1ccc(/C=C2\SC(=S)N(CCC(=O)N(CCO)Cc3ccccc3)C2=O)cc1OC	-99*	?	?	18%	?
Cc1cc(NCc2ccccn2)n2ncc(-c3ccccc3)c2n1	-66*	2.8µM*	1%	25%	?
Cc1cc(=O)n2ccccc2c1C#N	7	8%	0%	-7%	4%
COc1cccc(C(=O)Nc2c(C(=O)NC(C)(C)C)oc3ccccc23)c1	-15	.	-29%	.	7%
CC1=C(C(=O)OC2CCCCC2)C(c2cccc([N+](=O)[O-])c2)NC(=O)N1 (stereo unspecified)	-2	11µM*	-12%	-24%	3%
O=C(COc1ccc(C(=O)c2ccccc2)cc1)NCc1ccc(F)cc1	-76*	-8%	-15%	-7%	-9%
Cc1ccccc1/C=C/c1cc[n+](C)cc1	?	?	-6%	-18%	2%
CC(C)Nc1nc2c(-c3cccc(Br)c3)nnn2c2ccccc12	68	.	25%	.	3%
Cc1ccc(Cl)cc1NC(=O)C1CCCN(S(=O)(=O)c2c(C)noc2C)C1 (stereo unspecified)	10	4%	?	-5%	-6%
COc1cc(-c2cc(C)c3c(OC)ccc(OC)c3n2)cc2c1OCCN(C(=O)Cn1nc(C)cc1C)C2	.	.	0%	.	.

Assay outcomes deposited in PubChem BioAssay by National Center for Advancing Translational Sciences (NCATS).
